Structures can show the parent of a compound that is named as a salt.
system: PBMC-derived induced microglia-like cells (piMGLC); test: synaptosome phagocytic index relative to DMSO control (fraction of DMSO); higher = more phagocytosis; details: concentration: 10 uM (2 uM for compounds listed in Table S2); pretreatment time: 24 h; assay time: 3 h

Row | SMILES | synaptosome phagocytic index
1 | CN(C)CC(c1ccc(O)cc1)C1(O)CCCCC1 (stereo unspecified) [Desvenlafaxine_(succinate_hydrate)] | 1.11
2 | N[C@@H]1CONC1=O [D-Cycloserine] | 0.834
3 | FC(F)(F)c1ccc(CNc2ccc(Cc3c[nH]c4ncc(Cl)cc34)cn2)cn1 [Pexidartinib] | 0.587
4 | O=C1N[C@@H](Cc2cnc[nH]2)C(=O)N2CCC[C@@H]12 [Cyclo(his-pro)_(TFA)] | 0.449
5 | CCCN(CCC)S(=O)(=O)c1ccc(C(=O)O)cc1 [Probenecid] | 0.701
6 | Cn1ncc(-c2nn(C)c3ncnc(N4CCC4)c23)c1-c1ccc(C(F)(F)F)cc1 | 0.505
7 | CC(C)n1c(=O)n(C)c2cnc3cc(F)c(-c4ccc(OCCCN5CCCCC5)nc4)cc3c21 | 0.706
8 | COc1cc2nc(N(C)CCCNC(=O)C3CCCO3)nc(N)c2cc1OC (stereo unspecified) [Alfuzosin] | 0.938
9 | CCCN[C@H]1CCc2nc(N)sc2C1 [Pramipexole] | 0.882
10 | CC[C@H](COc1cccnc1C1CCN(C(=O)[C@@H](Cc2ccc(Cl)cc2Cl)NC(=O)N2CCCC2)CC1)N1CCCC1 | 0.292
11 | O=C(CCCCCCC(=O)Nc1ccccc1)NO [Vorinostat] | 0.0904
12 | COc1ccc(C2CNC(=O)C2)cc1OC1CCCC1 (stereo unspecified) [Rolipram] | 0.814
13 | CCCN[C@H]1CCc2nc(N)sc2C1 [Pramipexole_(dihydrochloride_hydrate)] | 0.763
14 | CCCCC1C(=O)N(c2ccccc2)N(c2ccccc2)C1=O [Phenylbutazone] | 0.797
15 | Nc1cccc2c1CN(C1CCC(=O)NC1=O)C2=O (stereo unspecified) [Lenalidomide] | 1.11
16 | CC[C@H](CO)Nc1nc(NCc2ccccc2)c2ncn(C(C)C)c2n1 [Seliciclib] | 0.569
17 | CCN(CC)Cc1ccc2cc(COC(=O)Nc3ccc(C(=O)NO)cc3)ccc2c1 [Givinostat_(hydrochloride_monohydrate)] | 0.482
18 | CN1C[C@@H]2[C@H](C1)[C@H]2CN(Cc1ccc(F)c(Cl)c1)C(=O)c1cn(C)cn1 | 0.691

Row | SMILES | synaptosome phagocytic index
19 | Cc1cc(C)cc(OCC2CNC(=O)O2)c1 (stereo unspecified) [Metaxalone] | 0.757
20 | CN(C)CCOc1ccc(-c2nc(-c3ccncc3)c(-c3ccc4c(c3)CC/C4=N\O)[nH]2)cc1 | 0.684
21 | CN(C)CCC=C1c2ccccc2CCc2ccccc21 [Amitriptyline_(hydrochloride)] | 0.997
22 | CCc1cc(C(N)=S)ccn1 [Ethionamide] | 0.996
23 | NC(=O)c1ccc(OCCCN2CC3CCCC3C2)cc1 (stereo unspecified) | 0.933
24 | COc1cccc2c1C(=O)c1c(O)c3c(c(O)c1C2=O)C[C@@](O)(C(=O)CO)C[C@@H]3O[C@H]1C[C@H](N)[C@@H](O)[C@H](C)O1 [Epirubicin_(hydrochloride)] | 0.904
25 | Nc1nc(NC2CC2)c2ncn([C@H]3C=C[C@@H](CO)C3)c2n1 [Abacavir] | 1.15
26 | N[C@H]1CONC1=O [L-Cycloserine] | 0.883
27 | OC(CCN1CCCCC1)(c1ccccc1)C1CCCCC1 (stereo unspecified) [Trihexyphenidyl_(hydrochloride)] | 1.24
28 | Cc1nc(N)nc(N)c1-c1ccc(Cl)c(Cl)c1 [Metoprine] | 1.25
29 | O=c1n(CCCN2CCN(c3cccc(Cl)c3)CC2)nc2ccccn12 [Trazodone_(hydrochloride)] | 1.39
30 | CC(C)(C)CCN1C[C@@H]2C(CNC(=O)c3cc(Cl)cc(Cl)c3)[C@@H]2C1 (stereo partly specified) | 0.191
31 | CNS(=O)(=O)CCc1ccc2[nH]cc(C3CCN(C)CC3)c2c1 [Naratriptan_(hydrochloride)] | 1.3
32 | CC(C)(S)[C@@H](N)C(=O)O [Penicillamine] | 0.328
33 | Nc1nc2c(ncn2COCCO)c(=O)[nH]1 [Acyclovir] | 0.731
34 | C[C@H](C(=O)O)c1cccc(C(=O)c2ccccc2)c1 [S-(+)-Ketoprofen] | 0.724
35 | C[C@@H](Nc1nc(N[C@H](C)C(F)(F)F)nc(-c2cccc(Cl)n2)n1)C(F)(F)F [Vorasidenib] | 0.481
36 | CC/C(=C(/CC)c1ccc(O)cc1)c1ccc(O)cc1 [Diethylstilbestrol] | 0.638

— the supplement of paper PMC12339681
